This note sets out measurements from the supplement of paper PMC8726507.

Values without a mark were called inactive.

The first test deals with Plasmodium falciparum NF54-HGL (transmission to Anopheles stephensi). The experiment in a line: percentage of barcode signal found in uninfected mosquitoes (transmission-blocking activity); higher = stronger blocking of transmission to mosquito, active = 80 or more. The note with it: 10 µM; gametocyte preincubation time 24 h; readout time post-feed 8 days. The method, then: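 The mixture was fed to Anopheles stephensi in 96-well plates as blood meals tagged with DNA-barcoded Asaia bacteria. Eight days later, mosquitoes were classed infected or uninfected by luminescence (mean + 5 SD of unfed controls). Barcodes were quantified by Luminex MagPlex-TAG in the pooled uninfected and infected Asaia cultures, background-corrected, and the score is % of barcode signal in uninfected mosquitoes = 100*Iu/(Iu+Ii).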
On to `COc1cccc(-n2nnnc2S(=O)(=O)Cc2ccccc2)c1`, for which the “percentage of barcode signal found in uninfected mosquitoes” value (“percentage of barcode signal found” below) was 90.4% (active).

Turning to `COC(=O)c1cccc2oc(-c3cccc(OC)c3NC(=O)c3cc(-c4ccccc4)on3)nc12`, the “percentage of barcode signal found” value is 31%.

`CC1CC1C(=O)NC1CCN(CC2(c3ccccc3)CCCCC2)CC1` (stereo not drawn): the “percentage of barcode signal found” value was 97.6% (active).

As for `COc1ccc(Cl)cc1NC(=O)CN(C)C(=O)c1cnn(-c2ccccc2)n1`, the “percentage of barcode signal found” value is 64.6%.

Regarding `FC(F)(F)c1nnc2ccc(Cl)nn12`, the “percentage of barcode signal found” value is 20.5%.

On to `COc1ccc(C2CC(c3cccs3)=NN2C(=O)c2ccco2)cc1OC` (stereo not drawn), for which the “percentage of barcode signal found” value was 57.1%.

On to `Brc1c(-c2ccc3c(c2)OCO3)nc2ncccn12`, for which the “percentage of barcode signal found” value was 6.02%.

In the case of `Clc1ccc(CCNc2cc(-c3ccccc3)nc3ncnn23)cc1`, the “percentage of barcode signal found” value is -1.04%.

On to `CN1CCN(CCCOc2ncc(Nc3ncc(-c4ccc(C(F)(F)F)c(F)c4)nc3C(N)=O)cn2)CC1`, for which the “percentage of barcode signal found” value is 75.6%.

`NCCCC(N)(C(=O)O)C(F)F` (stereo not drawn): the “percentage of barcode signal found” value is 37.7%.

Take `CO[C@@H](C(=O)N1Cc2[nH]nc(NC(=O)c3ccc(N4CCN(C)CC4)cc3)c2C1)c1ccccc1`: the “percentage of barcode signal found” value was 68.7%.

Turning to `O=C1N(Cc2cc3ccccc3s2)CC2CN(Cc3ccccc3)CCN12` (stereo not drawn), the “percentage of barcode signal found” value was 58.1%.

`O=C(NC1CCCCC1)N1CCN(Cc2ccc3c(c2)OCO3)CC1`: the “percentage of barcode signal found” value is -0.671%.

For `O=C(NCc1ccoc1)N1CCN(Cc2ccc3c(c2)OCO3)CC1`, the “percentage of barcode signal found” value is 25.5%.

With `Cc1ccc(S(=O)(=O)N2CCN(C(=O)c3cc(-c4ccccc4)[nH]n3)CC2)cc1`, the “percentage of barcode signal found” value was 69.8%.

`Cc1cc2nc(NC(=O)C(C)(C)C)nc(Cl)c2n1Cc1ccc(Cl)cc1`: the “percentage of barcode signal found” value was 79.6%.

In the case of `O=C(C1CCN(c2nnnn2-c2ccccc2)CC1)N1CCc2ccccc2C1`, the “percentage of barcode signal found” value is 46.7%.

For `O=C(NCCN1CCCC1)c1cc(NCCCCN2CCC(F)(F)CC2)nc2ccc(Cl)cc12`, the “percentage of barcode signal found” value was 91.2% (active).

As for `CCc1c(C)nc(-n2nc(C)cc2NC(=O)c2ccccc2SC)[nH]c1=O`, the “percentage of barcode signal found” value is 53.6%.

Consider `COc1ccc(OC(C)C(=O)Nc2ccc(Cl)cc2C)cc1` (stereo not drawn), for which the “percentage of barcode signal found” value is -0.09%.

Turning to `O=C1COCc2ccc(Br)cc2N1Cc1ccc(C(F)(F)F)cc1`, the “percentage of barcode signal found” value was 22.4%.

Staying with this test, now noted: 20 µM; gametocyte preincubation time 24 h; readout time post-feed 8 days.
In the case of `Cc1ccc2nc(C)c(-c3ccn(Cc4ccccc4)n3)n2c1`, the “percentage of barcode signal found” value was 71.6%.

In the case of `Cc1cc(OCC(=O)NCc2ccccc2)c2cc(Br)ccc2n1`, the “percentage of barcode signal found” value was 0.13%.

`CC(C(=O)N1CCCC1)N1CCN(S(=O)(=O)c2ccc(C(C)(C)C)cc2)CC1` (stereo not drawn): the “percentage of barcode signal found” value is 0.922%.

Take `CC(C)(C)c1cc(C(=O)N2CCN(c3nccnc3C#N)CC2)n(Cc2ccccc2)n1`: the “percentage of barcode signal found” value was 33.5%.

Take `CNCCC(Oc1ccc(C(F)(F)F)cc1)c1ccccc1` (stereo not drawn): the “percentage of barcode signal found” value is 27.5%.

As for `CCOC(=O)c1c(NC(=O)c2c(F)c(F)c(F)c(F)c2F)sc(C(N)=O)c1C`, the “percentage of barcode signal found” value was 60.8%.

With `COc1ccc(-c2cncc3ccc(C(=O)NCCCn4ccnc4)nc23)cc1`, the “percentage of barcode signal found” value is 62.9%.

On to `Clc1ccc(CN2CCN(C3=NCCN3)CC2)cc1Cl`, for which the “percentage of barcode signal found” value was 4.45%.

For the molecule `Cc1cc(Cl)c(S(=O)(=O)N2CCCC2)cc1OCC(=O)NC1CCCCC1`, the “percentage of barcode signal found” value was 1.74%.

With `CC[P](CC)(CC)=[Au][S][C@H]1O[C@@H](COC(C)=O)[C@H](OC(C)=O)[C@@H](OC(C)=O)[C@@H]1OC(C)=O`, the “percentage of barcode signal found” value was 99% (active).

Consider `COc1cccc(-c2cc3c(Nc4cccnc4)nccc3[nH]2)c1`, for which the “percentage of barcode signal found” value was 29%.

Consider `C[C@H](C(N)=O)N1CCCC[C@H]1c1ccc(OCc2cccc(F)c2)cc1`, for which the “percentage of barcode signal found” value is 25%.

As to `OCc1ccc(-c2cncc(Nc3cccc(Cl)c3)c2)cc1`, the “percentage of barcode signal found” value was 4.28%.

Regarding `CCN(CC)C(=O)N1CCN(C)CC1`, the “percentage of barcode signal found” value was 4.35%.

For the molecule `CCN(CC)S(=O)(=O)c1ccc(C(=O)Nc2cc(C)nn2-c2nc(C)c(C)c(=O)[nH]2)cc1`, the “percentage of barcode signal found” value was 66.7%.

On to `C[C@@H]1[C@H](O)[C@@H](C)/C=C/C=C/C=C/C=C/C=C/C=C/C=C/[C@H](O[C@@H]2O[C@H](C)[C@@H](O)[C@H](N)[C@@H]2O)C[C@@H]2O[C@](O)(C[C@@H](O)C[C@@H](O)[C@H](O)CC[C@@H](O)C[C@@H](O)CC(=O)O[C@H]1C)C[C@H](O)[C@H]2C(=O)O`, for which the “percentage of barcode signal found” value was -1.39%.

As for `O=C(Nc1cccc(-c2ccc(NCCCN3CCCC3)nc2)c1)c1ccccc1`, the “percentage of barcode signal found” value was 29.8%.
